Source: PubChem BioAssay
Measured potencies and affinities stand elsewhere. Records with an inconclusive call do not appear. Calls of active or inactive are those of the source.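 Rule for the calls: active = fitted half-maximal concentration for viability loss no higher than twice the top valid dose, in every repeat run; inconclusive = repeat runs disagree, flat partial loss, or poor curve fit; inactive = the rest.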

Experiment: IOSE-T80 viability loss, PAX8-independent line – cell-based, cherry-pick, selectivity assay for PAX8 inhibitor project, dose response (AID 687032);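 note: cells exposed to compound for 96 h before reading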
Conditions: CellTiterGlo ATP luminescence, 96 h; series mostly up to 35 µM

Row | Structure (SMILES) | outcome
1 | Cc1ccc(S(=O)(=O)N(C)C[C@H]2Oc3cc(C#Cc4ccncc4)ccc3S(=O)(=O)N([C@H](C)CO)C[C@H]2C)cc1 | inactive
2 | O=C(Cc1ccccc1)N1CC[C@H]2[C@H](CO)Nc3ccc(C4=CCCCC4)cc3[C@H]21 | inactive
3 | Cc1noc(C)c1S(=O)(=O)Nc1ccc2c(c1)C(=O)N([C@H](C)CO)C[C@@H](C)[C@H](CN(C)C(=O)Nc1ccc(C(F)(F)F)cc1)OCCCC[C@@H](C)O2 | inactive
4 | C[C@@H]1CN([C@H](C)CO)C(=O)c2cc(NC(=O)Cc3ccccc3)ccc2O[C@@H](C)CCCCO[C@@H]1CN(C)Cc1ccc(C(F)(F)F)cc1 | inactive
5 | C[C@H](CO)N1C[C@H](C)[C@@H](CN(C)S(=O)(=O)c2cccc(F)c2)OCc2ccccc2-c2c(n(C)c3ccccc23)C1=O | inactive
6 | C[C@@H]1CN([C@@H](C)CO)C(=O)Cc2cc(NC(=O)Cc3cn(C)c4ccccc34)ccc2O[C@H]1CN(C)Cc1ccc(Oc2ccccc2)cc1 | inactive
7 | C[C@H]1CCCCO[C@H](CN(C)C(=O)C2CCCCC2)[C@@H](C)CN([C@@H](C)CO)C(=O)c2cc(NS(=O)(=O)c3ccc(Cl)cc3)ccc2O1 | inactive
8 | C[C@@H]1CN([C@H](C)CO)C(=O)c2cc(NC(=O)Nc3ccc(F)cc3)ccc2O[C@@H](C)CCCCO[C@@H]1CN(C)Cc1ccc(Cl)c(Cl)c1 | inactive
9 | C[C@@H]1CN([C@H](C)CO)C(=O)c2cc(NC(=O)Nc3cccc4ccccc34)ccc2O[C@@H]1CN(C)C(=O)Nc1cccc2ccccc12 | inactive
10 | C[C@@H]1CCCCO[C@H](CN(C)Cc2ccc(C(F)(F)F)cc2)[C@H](C)CN([C@H](C)CO)C(=O)c2cc(NC(=O)c3ccccc3)ccc2O1 | inactive
